Source: PubChem BioAssay
An excerpt weighted towards active compounds, which were near 4.3% of everything screened.
Anthrax LF inh2: inhibitors of Bacillus anthracis lethal factor protease; multiplex microsphere protease cleavage assay, LF; inhibition, % at 10 µM; 360,000 tested, 0.12% active; also: plate controls were buffer without enzyme for full effect and enzyme alone for no effect
Target sequence (P15917 whole entry, looked up): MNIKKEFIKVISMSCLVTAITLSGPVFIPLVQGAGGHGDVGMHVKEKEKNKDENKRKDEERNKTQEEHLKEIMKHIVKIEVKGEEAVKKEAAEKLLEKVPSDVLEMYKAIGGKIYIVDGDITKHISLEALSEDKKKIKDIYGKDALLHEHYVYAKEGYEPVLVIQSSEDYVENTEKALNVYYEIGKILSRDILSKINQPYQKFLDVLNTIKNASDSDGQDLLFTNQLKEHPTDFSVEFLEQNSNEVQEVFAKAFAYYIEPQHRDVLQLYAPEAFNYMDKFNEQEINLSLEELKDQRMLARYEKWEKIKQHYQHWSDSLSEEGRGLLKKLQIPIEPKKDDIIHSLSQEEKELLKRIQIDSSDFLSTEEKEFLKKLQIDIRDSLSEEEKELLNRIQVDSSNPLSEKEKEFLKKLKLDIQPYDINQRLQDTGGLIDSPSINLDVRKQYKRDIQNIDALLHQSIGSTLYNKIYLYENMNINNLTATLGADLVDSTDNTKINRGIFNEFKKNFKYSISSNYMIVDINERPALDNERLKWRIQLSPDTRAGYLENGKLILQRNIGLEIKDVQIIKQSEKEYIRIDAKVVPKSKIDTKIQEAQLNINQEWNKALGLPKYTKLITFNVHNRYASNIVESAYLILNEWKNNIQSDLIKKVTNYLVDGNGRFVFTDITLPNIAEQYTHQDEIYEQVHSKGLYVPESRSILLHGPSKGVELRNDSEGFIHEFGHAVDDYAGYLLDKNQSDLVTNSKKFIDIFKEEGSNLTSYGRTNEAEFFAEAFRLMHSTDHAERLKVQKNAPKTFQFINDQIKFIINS
BoNT A protease: blocks Botulinum neurotoxin A light chain protease; multiplex microsphere protease substrate cleavage, flow cytometry; inhibition, % at 10 µM; 360,000 tested, 0.17% active; AID 588499; also: plate controls were buffer without enzyme for full effect and enzyme alone for no effect
PfHsp40 rescue: restores yeast growth despite PfHsp40 toxicity. S. cerevisiae expressing PfHsp40, growth rescue, ATP luminescence. growth rescue, % at 12.5 µM. 340,000 tested, 0.68% active; in the data active = growth rescue above about 28%, passing the limit was not always enough; inconclusive = no clear call, values can overlap the other calls;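 also: yeast W303a lacking pdr1 and pdr3 grown in galactose medium; growth measured after three days at 30 °C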
Bead autofluor: compound fluorescence in toxin protease inhibitor counterscreen; compound autofluorescence counterscreen, microsphere flow cytometry; stronger effect = higher value; fluorescence intensity (test concentration not listed); 360,000 tested, 3.1% active; AID 624483; in the data active = fluorescence intensity above about 16000; inconclusive = no clear call, values can overlap the other calls
MazF activator: increases E. coli MazEF RNase cleavage of RNA; P0AE70; FAM/BHQ RNA-DNA oligo cleavage fluorescence, 5 h; activation, % at 20 µM; 350,000 tested, 0.32% active; AID 504720; in the data active = activation above about 50%
BoNT F protease: inhibitors of Botulinum neurotoxin F light chain protease. Multiplex microsphere protease cleavage assay, flow cytometry. inhibition, % at 10 µM. 360,000 tested, 0.22% active. AID 588497; in the data active = inhibition above about 35%, passing the limit was not always enough; inconclusive = no clear call, values can overlap the other calls; also: plate controls were buffer without enzyme for full effect and enzyme alone for no effect
* hit, by the source's call; ? = inconclusive; · = not tested or not shown; ! = a repeat was not active. Rule as the data show it, unless noted: active = inhibition above about 30%; inconclusive = no clear call, values can overlap the other calls; inactive = below that.

SMILES | Anthrax LF inh2 | BoNT A protease | PfHsp40 rescue | Bead autofluor | MazF activator | BoNT F protease
COc1cccc(C(=O)N/N=C(/c2ccccc2)c2ccccn2)c1 | 2 | 0 | 324* | 3193 | 8 | -6
CC1(C(=O)NCCc2c[nH]c3ccccc23)CCN1CC1CCCCC1 (stereo unspecified) | -7 | 0 | · | 2980 | · | -5
Cc1cnc(C(=O)OCC(=O)NCc2ccc3c(c2)OCO3)cn1 | -4 | 0 | 0 | 4563 | -15 | 1
CC1Cc2ccccc2N1C(=S)NC(=O)c1cccc(Br)c1 (stereo unspecified) | 2 | 5 | 146* | 2377 | 1 | 2
CCN(C(=O)COC(=O)c1ccc(=O)n(Cc2ccccc2)n1)C1CCCCC1 | 1 | 1 | 1 | 8584 | 6 | 0
CCc1c(C)c2c(C)nn(-c3ccccc3)c2[nH]c1=O | -1 | 0 | 0 | 3325 | -9 | 17
Cn1cnnc1SCC(=O)N/N=C/c1ccc(OCC(N)=O)cc1 | -3 | 0 | -1 | ? | 6 | ?
COc1cccc2c(C)nc(Nc3nc(CSc4nnc(C)s4)cc(=O)[nH]3)nc12 | -4 | 1 | 0 | 3194 | 62* | 4
Cc1ccsc1CN1CCN(c2ccccn2)CC1 | -2 | 3 | 0 | 21639* | 3 | 8
CC(=O)Nc1ccc(Oc2nc(-c3ccccn3)nc3ccccc23)cc1 | -10 | -1 | -1 | 4097 | 5 | 8
CC(=O)Nc1ccc(C(=O)NNC(=O)CCc2ccccc2)cc1 | -2 | -2 | 0 | 23567* | -3 | -3
COC(=O)CCCn1cc(CN2CC(N3CCN(C)CC3)CS2(=O)=O)nn1 (stereo unspecified) | -3 | -1 | · | 4317 | · | -6
CC(C)(C)c1ccc(C(=O)NNC(=S)NC(=O)c2cccnc2)cc1 | -2 | -2 | 109* | 3781 | 5 | -1
Cc1cc(C)n(CC(O)COCc2ccccc2)n1 (stereo unspecified) | -1 | ? | -1 | 20483* | 0 | -3
O=C(NCc1ccc(F)cc1)N1CCN(S(=O)(=O)c2ccccc2F)CC1 | 6 | -1 | -1 | 3663 | 6 | 2
COc1cccc(-n2c(O)c(C=NCc3ccc4c(c3)OCO4)c(=O)[nH]c2=O)c1 | 0 | 0 | 2 | 22432* | 0 | 0
CN(/N=C/c1ccncc1)c1cnn(-c2ccc(F)c(Cl)c2)c(=O)c1Cl | -2 | -3 | -1 | 20433* | 6 | -3
O=C(NCc1ccc(Cl)cc1)C1CCC(=O)N(C2CCCCCC2)C1 (stereo unspecified) | -2 | -2 | 0 | 4410 | -1 | 6
O=C1c2oc3ccccc3c(=O)c2C(c2cccc(Br)c2)N1Cc1ccco1 (stereo unspecified) | -1 | -1 | 1 | 20275* | 13 | 0
CC1=CC=CC2=NC(=O)CC(C)(C(=O)O)N12 (stereo unspecified) | -2 | -1 | 2 | 4259 | 10 | 2
CCCCN(C(=O)c1ccc(Cl)cc1)C1CC2CCC(C1)N2C (stereo unspecified) | -3 | 0 | -1 | 4130 | 4 | -3
CC1CCCN(C(=O)CSc2cnc3ccccc3n2)C1 (stereo unspecified) | -1 | 0 | 0 | 19588* | -1 | -4
CCN(Cc1ccccc1)C(=O)c1cc(S(=O)(=O)N2CCOCC2)cn1C | -2 | 0 | -1 | 4056 | 6 | -8
Cc1c(NC(=O)CN2C(=O)NC(C)(c3ccc(Cl)cc3)C2=O)c(=O)n(-c2ccccc2)n1C (stereo unspecified) | 1 | -2 | 0 | 6434 | 5 | -3
CC(C)(C)OC(=O)NCCCCCc1nnc(SCc2c(F)cccc2Cl)o1 | ? | -1 | 5 | 3968 | -1 | 59*
SMILES | Anthrax LF inh2 | BoNT A protease | PfHsp40 rescue | Bead autofluor | MazF activator | BoNT F protease
CCOc1cc(NC(=S)N2CCC(C(N)=O)CC2)c(C(=O)OC)cc1OCC | -2 | -1 | 0 | 3347 | 8 | -5
Cc1cccn2c(=O)c(C=O)c(N3CCCCCC3)nc12 | -4 | 1 | 0 | 19642* | -6 | 1
S=c1[nH]nc(C2CCCCC2)n1/N=C/c1ccncc1 | -1 | 0 | 0 | 2669 | 7 | -4
Cc1ccc(-c2noc(CCC(=O)NCC3CCCO3)n2)cc1 (stereo unspecified) | -1 | 0 | -2 | 23346* | -25 | -1
O=C(N=Nc1c(O)[nH]c2ccc(Br)cc12)c1ccco1 | -5 | 0 | · | 3355 | -7 | -4
Cc1cc2cc(CNC(=S)NCc3ccccc3)ccc2n1C | -80 | 45* | 0 | 2043 | 23 | -120
COc1ccc(C(=O)NCCN2C(=O)S/C(=C\c3cccnc3)C2=O)cc1[N+](=O)[O-] | -1 | 0 | 6 | 4897 | 13 | -8
CCN(CC)S(=O)(=O)c1cccc(NC(=O)CC2CCCC2)c1 | 5 | -3 | -1 | 3152 | -37 | 7
CC1(C)C(=O)Nc2ccccc2N1C(=O)COC(=O)c1ccc([N+](=O)[O-])o1 | 1 | 0 | -1 | 2839 | -18 | 1
CCOC(=O)C1CCCN(S(=O)(=O)c2ccccc2)C1 (stereo unspecified) | -1 | 2 | 1 | 22239* | -4 | 6
CC(C)(C)NC(=O)CSc1nnc(-c2ccco2)n1Cc1ccco1 | -4 | -1 | -2 | 16522* | 0 | -1
COC(=O)c1[nH]c(C)c(/C(O)=C2\C(=O)C(=O)N(CCN(C)C)C2c2cccs2)c1C (stereo unspecified) | -5 | 1 | -1 | 20496* | 7 | -2
COc1cccc(/C=N/n2c(-c3cc(C)[nH]n3)n[nH]c2=S)c1OC | 0 | -4 | 0 | 3582 | 12 | ?
N=c1c(S(=O)(=O)c2ccc(Cl)cc2)cc2c(=O)n3ccccc3nc2n1CCN1CCOCC1 | 6 | 5 | 0 | 21495* | 14 | 6
O=C(Nc1nnc(-c2ccccc2)s1)c1cc(S(=O)(=O)N2CCOCC2)c(Cl)cc1Cl | -2 | ? | 2 | 23535* | 1 | 1
CCN1C(=O)Cc2cc(S(=O)(=O)NCCc3ccccc3)ccc21 | -2 | 0 | 12 | 6200 | 9 | 5
CCN(CC)CCN1C(=O)C(=O)/C(=C(/O)c2c(C)[nH]c(C(=O)OC)c2C)C1c1cccc(OC)c1 (stereo unspecified) | -4 | -4 | -1 | 18213* | -7 | -4
Cc1ccc(S(=O)(=O)NC2(C(=O)O)CCCC2)cc1 | 2 | 0 | -2 | 3815 | 9 | -1
O=C(Cn1cncn1)NCc1cccc2ccccc12 | -2 | ? | -1 | 22835* | 3 | 1
Cn1c(SCc2nc(-c3ccc(Cl)cc3)no2)nnc1-c1ccccc1 | -3 | -1 | 1 | 20554* | -19 | -5
